The results in this text go back to PubChem BioAssay (NCATS).

Values joined by “and” are separate entries in the source; they are usually repeats but may differ in a detail not shown here. Equal entries are not always repeated. Results filed as inconclusive are left out. More than one record can exist for a structure, and the calls need not agree. Active and inactive are the calls of the source. Unless noted, the call rests on the fitted dose curve.

Test [1] can be described thus: Confirmatory qHTS for VERO E6 Cytotoxicity Assay: Counterscreen for SARS-CoV-2 CPE Assay (AID 1508605). Further: nearly all actives have a fitted effect of over 60% in size. Further: potency means the concentration at half of the fitted maximal effect.
A short description of test [2]: Confirmatory qHTS for activators (rescue) of SARS-CoV-2 Cytopathic Effect (CPE) (AID 1508606). Further: nearly all actives have a fitted effect of over 70% in size. Further: potency means the concentration at half of the fitted maximal effect.
A short description of test [3]: Cytotoxicity counterscreen for inhibitors of SARS-CoV-2 cell entry (AID 1645845). Further: nearly all actives have a fitted effect of over 50% in size. Further: potency means the concentration at half of the fitted maximal effect. The conditions noted are these: outcome: dose series up to 57.1 µM unless noted. In short, it runs like this:
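Expi293F/hACE2 cells seeded overnight; cpd pin-transferred in DMSO, 1 h preincubation, + media, 48 h 37 C 5% CO2; ATPLite 1step luminescence; normalized to cells and no cells.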
(In general: A counterscreen serves to expose hits that act by an unwanted route or on another target.)

A short description of test [4]: Primary qHTS to identify inhibitors of SARS-CoV-2 cell entry (AID 1645846). Further: nearly all actives have a fitted effect of over 45% in size. Further: potency means the concentration at half of the fitted maximal effect. The note with it: SARS-CoV-2 pseudovirus cell entry assay, luminescence; activity change, negative = inhibition: at 57.1 µM (top of the series) unless noted. The essentials:
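HEK293 cells stably expressing human ACE2, pre-treated 1 h with compound, then infected with MLV particles pseudotyped with Wuhan-Hu-1 spike (C-terminal 19-aa truncation). Luciferase luminescence after 48 h at 37 °C, normalised to spike PP and bald PP.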
Background: In qHTS, concentration-response curves come from the screen itself.

Test [5] can be described thus: Confirmatory qHTS to identify inhibitors of SARS-CoV-2 cell entry (AID 1645844). Further: potency means the concentration at half of the fitted maximal effect; nearly all actives have a fitted effect of over 45% in size. In short, it runs like this: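 HEK293-ACE2 cells (Expi293F stably expressing human ACE2) were pretreated with compounds for 1 hr at 37C, then infected with MLV-based particles carrying Wuhan-Hu-1 spike (C-terminal 19-aa truncation). Luciferase luminescence read after 48 hr; normalized to spike PP (100%) and bald PP (0%).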

A short description of test [6]: VSVG counterscreen qHTS to identify inhibitors of SARS-CoV-2 cell entry (AID 1645847). Further: potency means the concentration at half of the fitted maximal effect; nearly all actives have a fitted effect of over 65% in size. The essentials:
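HEK293-ACE2 cells (Expi293F, human ACE2) pretreated 1 h with compound, then infected with MLV-based VSV-G pseudotyped particles for 48 h at 37 C; luciferase luminescence normalized to VSV-G PP and bald PP wells.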

Test [7] is described as follows: NCATS anti-infectives library activity on HEK293 viability as a counter-qHTS vs the C. elegans viability qHTS (AID 1745854; active means well fitted curve in the direction sought with a large enough effect; an effect the other way counts as inactive or inconclusive;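 further: potency means the concentration at half of the fitted maximal effect; HEK293 cells exposed to compounds for 24 hr before the viability read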). The essentials: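 HEK293 cells (1,500/well) exposed 24 hr at 37C to 1:5 titrations, up to 41.7 uM final; counter-screen to a C. elegans viability qHTS. Viability by CellTiter-Glo luminescence after 10 min at room temperature; digitonin as control.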

Test [8] is described as follows: NCATS anti-infectives library activity on the primary C. elegans qHTS viability assay (AID 1745855). Further: potency means the concentration at half of the fitted maximal effect. In short, it runs like this:
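Viability read-out is GFP fluorescence of PE254-GFP-FLuc C. elegans, measured by laser cytometry (488 nm) at day 0, 3 and 7. Ten L1 worms per well were incubated 7 days at 21 °C with compounds and bacterial capsules in S medium.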

The nature of test [9]: AP1 Signaling Pathway (AID 357; active means well fitted curve in either direction with a large enough effect, not every such curve was filed as active; further: on the % scale 0 is the no-effect control and ±100 the full control effect). In short, it runs like this: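 AP-1-bla ME-180 cells with beta-lactamase reporter under AP-1 response element, stimulated with EC50 EGF; compounds titrated, 5 hours at 37 degrees Celsius. CCF4 read at 460/530 nm ratio; positive and negative modulators judged by AC50.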
Test [10] addresses Cytochrome P450 1A2 (Homo sapiens) (UniProt P05177). As to the kind of experiment: p450-cyp1a2 (AID 410).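 Further: -100% = full effect of reference inhibitor.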 The essentials:
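20nM CYP1A2 with 100uM Luciferin-ME (at Km) in 100mM KPO4; compound preincubated 10 min, NADPH regeneration added, 60 min at room temperature. Luciferin quantified by luminescence after detection reagent; normalized to 57 uM furafylline.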

Test [11] in a line: NFAT Signaling Pathway (AID 444; active means well fitted curve in either direction with a large enough effect, not every such curve was filed as active;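 further: carbachol stimulus at about its EC50 of 1 µM final; on the % scale 0 is the no-effect control and ±100 the full control effect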). The conditions noted are these: Jurkat NFAT-bla M1, carbachol, beta-lactamase ratio, 5 h; at 7.69 µM (top of the series). In short, it runs like this:
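Jurkat cells carrying an NFAT-driven β-lactamase reporter and co-transfected muscarinic M1 receptor were treated with compound plus carbachol (1 uM final, an EC50 level) for 5 h at 37 °C. CCF4 loading followed for 1 h at RT; 460/530 nm ratio gave %activity.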

A short description of test [12]: Stat Signaling Pathway (AID 446; active means well fitted curve in either direction with a large enough effect, not every such curve was filed as active;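 further: ME-180 cervical cancer cells given 40 pM IL-6 alongside compound; SIE-controlled beta-lactamase reporter measured as 460/530 nm FRET emission ratio; on the % scale 0 is the no-effect control and ±100 the full control effect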). The essentials:
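IL-6/STAT signaling read in ME-180 cells via an SIE beta-lactamase reporter. Stimulus was 40 pM IL-6 (its AC50) for 5 hrs, so both activation and inhibition register.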

Test [13] deals with Glucocorticoid receptor (Homo sapiens) (UniProt P04150). The experiment in a line: GR-EFC Redistribution (AID 451). Further: potency means the concentration at half of the fitted maximal effect. The conditions noted are these: CHO-K1 GR-EFC translocation, beta-gal luminescence, 2 h. The essentials: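 CHO-K1 cells stably expressing nuclear-localized β-gal enzyme acceptor and GR fused C-terminally to the enzyme donor fragment; ligand-driven nuclear translocation restores β-gal by complementation. Compounds titrated up to 46 uM final, 2 h at 37 °C; luminescence read.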
Sequence of Glucocorticoid receptor (Homo sapiens) (P04150 whole entry, looked up, the tested form may be a part): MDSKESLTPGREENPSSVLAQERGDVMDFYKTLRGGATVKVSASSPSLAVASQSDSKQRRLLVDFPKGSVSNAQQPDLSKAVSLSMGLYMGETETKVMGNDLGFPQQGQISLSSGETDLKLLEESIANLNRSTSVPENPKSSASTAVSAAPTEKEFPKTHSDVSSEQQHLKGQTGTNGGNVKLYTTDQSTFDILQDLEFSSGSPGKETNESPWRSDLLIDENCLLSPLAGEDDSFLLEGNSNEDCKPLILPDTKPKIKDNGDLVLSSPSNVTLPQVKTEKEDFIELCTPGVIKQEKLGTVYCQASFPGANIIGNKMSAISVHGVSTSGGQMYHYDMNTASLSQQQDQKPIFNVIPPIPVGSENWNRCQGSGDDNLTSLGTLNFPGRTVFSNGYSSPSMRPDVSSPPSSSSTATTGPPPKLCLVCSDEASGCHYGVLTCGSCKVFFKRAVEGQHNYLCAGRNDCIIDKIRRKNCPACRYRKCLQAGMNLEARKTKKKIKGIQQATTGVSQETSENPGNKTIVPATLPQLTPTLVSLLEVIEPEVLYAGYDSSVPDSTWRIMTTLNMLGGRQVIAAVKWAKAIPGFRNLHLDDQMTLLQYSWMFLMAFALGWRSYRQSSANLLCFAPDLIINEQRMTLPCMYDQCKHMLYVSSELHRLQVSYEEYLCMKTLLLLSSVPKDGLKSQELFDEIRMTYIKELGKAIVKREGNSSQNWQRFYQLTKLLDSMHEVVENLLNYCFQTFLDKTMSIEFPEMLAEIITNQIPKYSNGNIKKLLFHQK

The target in test [14] is Mitogen-activated protein kinase 10 (Mus musculus) (UniProt Q61831). The experiment in a line: JNK3 AlphaScreen Assay (AID 530; active means well fitted curve in either direction with a large enough effect, not every such curve was filed as active;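 further: kinase came from lysate of stimulated human HepG2 cells; signal reports phosphorylation of biotinylated GST-cJun 1-79 at Ser73 with 10 µM ATP; on the % scale 0 is the no-effect control and ±100 the full control effect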). In short, it runs like this:
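Inhibitors reduce antibody binding to phosphorylated biotin-cJun, lowering AlphaScreen luminescence. Lysates from HepG2 cells pre-activated by IL-1beta plus TNF-alpha supplied JNK3; compounds were titrated.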
(In Alpha technology, singlet oxygen from a donor bead excites a nearby acceptor bead.)

Test [15] has as its target 3',5'-cyclic-AMP phosphodiesterase 4B (Homo sapiens) (UniProt Q07343). The experiment in a line: qHTS Assay for Inhibitors of PDE-IV (AID 607; active means well fitted activation curve with a large enough effect in the main read-out, with a control signal flat, not every such curve was filed as active; further: % of control where 0% means no effect). In short, it runs like this:
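Live HEK293 cells with a modified cyclic nucleotide-gated (CNG) channel report intracellular cAMP via membrane-potential dye fluorescence (ex 535/em 590 nm). Endogenous PDE-IV was targeted. Compounds were tested at up to 22.9 uM final; RO 20-1724 100 uM served as control.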

For test [16], the target named is Cytochrome P450 3A4 (Homo sapiens) (UniProt P08684). The experiment in a line: qHTS Assay for Activators of Cytochrome P450 3A4 (AID 885; active means well fitted curve in the direction sought with a large enough effect; an effect the other way counts as inactive or inconclusive; further: nearly all actives have a fitted effect of over 65% in size). In short, it runs like this: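 Quantitative HTS format: compounds preincubated with 20nM human CYP3A4 and Luciferin-PPXE substrate at KM, reaction started by NADPH regeneration, stopped after 60 min, luciferase luminescence read 20 min later.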
Sequence of Cytochrome P450 3A4 (Homo sapiens) (P08684 whole entry, looked up): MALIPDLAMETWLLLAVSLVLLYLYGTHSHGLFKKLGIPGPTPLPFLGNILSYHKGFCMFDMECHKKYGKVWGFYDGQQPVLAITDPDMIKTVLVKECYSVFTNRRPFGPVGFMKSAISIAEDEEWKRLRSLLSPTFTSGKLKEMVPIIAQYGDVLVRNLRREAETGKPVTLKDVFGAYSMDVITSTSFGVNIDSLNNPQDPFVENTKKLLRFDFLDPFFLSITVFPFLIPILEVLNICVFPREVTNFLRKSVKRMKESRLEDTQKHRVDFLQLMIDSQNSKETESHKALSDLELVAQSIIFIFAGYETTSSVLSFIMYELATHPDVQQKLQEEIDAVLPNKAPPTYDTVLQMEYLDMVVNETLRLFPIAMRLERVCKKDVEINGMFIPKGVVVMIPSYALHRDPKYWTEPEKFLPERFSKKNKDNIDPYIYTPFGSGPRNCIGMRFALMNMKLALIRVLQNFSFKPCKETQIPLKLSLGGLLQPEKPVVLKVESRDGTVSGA

The target in test [17] is Cytochrome P450 2D6 (Homo sapiens) (UniProt P10635). As to the kind of experiment: qHTS Assay for Inhibitors and Substrates of Cytochrome P450 2D6 (AID 891; active means well fitted curve in the direction sought with a large enough effect; an effect the other way counts as inactive or inconclusive; further: potency means the concentration at half of the fitted maximal effect; nearly all actives have a fitted effect of over 60% in size). The essentials: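 Human CYP2D6 (5 nM) with 30 uM Luciferin-ME EGE (at Km) in 100 mM KPO4, compound preincubated 10 min, then NADPH regeneration system for 60 min at room temperature. Luciferin read by luminescence; normalized to 1.43 uM quinidine.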
Sequence of Cytochrome P450 2D6 (Homo sapiens) (P10635 whole entry, looked up): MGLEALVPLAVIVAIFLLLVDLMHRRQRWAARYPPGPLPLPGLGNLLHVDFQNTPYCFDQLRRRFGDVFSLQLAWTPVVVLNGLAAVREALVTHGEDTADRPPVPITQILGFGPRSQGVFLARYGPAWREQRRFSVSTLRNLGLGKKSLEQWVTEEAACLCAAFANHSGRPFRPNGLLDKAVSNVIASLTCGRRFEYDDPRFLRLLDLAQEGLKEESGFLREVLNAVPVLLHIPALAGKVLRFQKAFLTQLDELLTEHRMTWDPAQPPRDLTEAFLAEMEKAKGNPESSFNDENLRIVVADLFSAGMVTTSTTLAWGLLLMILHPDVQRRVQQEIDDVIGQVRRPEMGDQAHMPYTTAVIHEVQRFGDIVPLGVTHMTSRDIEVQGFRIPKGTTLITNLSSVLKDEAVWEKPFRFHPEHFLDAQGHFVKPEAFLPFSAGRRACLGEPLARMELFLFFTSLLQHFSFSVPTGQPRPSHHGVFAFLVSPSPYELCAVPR

Test [18] can be described thus: qHTS Assay for Lipid Storage Modulators (AID 1519). The conditions noted are these: Drosophila S3 cells, BODIPY lipid droplet/cell ratio, laser cytometry, cells loaded with oleic acid. The essentials:
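Cells seeded at 5,000 per well were treated with compounds over a concentration series and loaded with oleic acid (400 uM, as added). Lipid droplet fluorescence (488 nm excitation, 500-530 nm channel) was read by laser-scanning cytometry and normalized to 20 uM Triacsin C.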

The nature of test [19]: Counterscreen qHTS for small molecule stabilizers of the endoplasmic reticulum resident proteome: GLuc-NoTag assay (AID 1508627; active means well fitted curve in the direction sought with a large enough effect; an effect the other way counts as inactive or inconclusive;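 further: SH-SY5Y cells given compound then 100 nM thapsigargin to empty ER calcium; 0% = thapsigargin alone and -100% = DMSO vehicle control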). In short, it runs like this:
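SH-SY5Y cells stably expressing constitutively secreted GLuc (no SERCaMP tag) were pre-incubated 5 h, treated with compound for 19 h, then 100 nM thapsigargin for 4 h at 37C; medium GLuc read by coelenterazine luminescence.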

Test [20] is described as follows: Cell Viability qHTS for small molecule stabilizers of the endoplasmic reticulum resident proteome (AID 1508629; active means well fitted curve in the direction sought with a large enough effect; an effect the other way counts as inactive or inconclusive). The note with it: cell viability counter-screen, 100 nM thapsigargin for final 4 h.
Test [21] can be described thus: Primary qHTS for small molecule stabilizers of the endoplasmic reticulum resident proteome: Secreted ER Calcium Modulated Protein (SERCaMP) assay (AID 1508630; active means well fitted curve in the direction sought with a large enough effect; an effect the other way counts as inactive or inconclusive; further: on the % scale 0 is the no-effect control and ±100 the full control effect). In short, it runs like this: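 GLuc-SERCaMP-expressing SH-SY5Y cells, pretreated 16 h with compound, are challenged with thapsigargin to empty ER calcium stores; after 4 h, coelenterazine is added directly to the medium and luminescence is imaged.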

For test [22], the target named is Calcium and integrin-binding protein 1 (Homo sapiens) (UniProt Q99828). The experiment in a line: Primary qHTS for Identification of Calcium Integrin Binding Protein 1 (CIB1) Competitor (AID 1508620; active means well fitted curve in the direction sought with a large enough effect; an effect the other way counts as inactive or inconclusive). The essentials:
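Fluorescence polarization competition: CIB1-GST (1 uM final) preincubated with compound 15 min at room temperature, then FITC-labeled alphaIIb peptide (100 nM final) added for another 15 min. Polarization read at Ex 480/Em 540.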

Sequence of Calcium and integrin-binding protein 1 (Homo sapiens) (Q99828 whole entry, looked up): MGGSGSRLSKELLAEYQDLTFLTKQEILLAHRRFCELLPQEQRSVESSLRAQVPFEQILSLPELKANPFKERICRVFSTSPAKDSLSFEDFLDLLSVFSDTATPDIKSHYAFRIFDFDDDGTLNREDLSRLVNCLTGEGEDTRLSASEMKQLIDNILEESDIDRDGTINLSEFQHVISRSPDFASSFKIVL
Sequence of 3',5'-cyclic-AMP phosphodiesterase 4B (Homo sapiens) (Q07343 whole entry, looked up): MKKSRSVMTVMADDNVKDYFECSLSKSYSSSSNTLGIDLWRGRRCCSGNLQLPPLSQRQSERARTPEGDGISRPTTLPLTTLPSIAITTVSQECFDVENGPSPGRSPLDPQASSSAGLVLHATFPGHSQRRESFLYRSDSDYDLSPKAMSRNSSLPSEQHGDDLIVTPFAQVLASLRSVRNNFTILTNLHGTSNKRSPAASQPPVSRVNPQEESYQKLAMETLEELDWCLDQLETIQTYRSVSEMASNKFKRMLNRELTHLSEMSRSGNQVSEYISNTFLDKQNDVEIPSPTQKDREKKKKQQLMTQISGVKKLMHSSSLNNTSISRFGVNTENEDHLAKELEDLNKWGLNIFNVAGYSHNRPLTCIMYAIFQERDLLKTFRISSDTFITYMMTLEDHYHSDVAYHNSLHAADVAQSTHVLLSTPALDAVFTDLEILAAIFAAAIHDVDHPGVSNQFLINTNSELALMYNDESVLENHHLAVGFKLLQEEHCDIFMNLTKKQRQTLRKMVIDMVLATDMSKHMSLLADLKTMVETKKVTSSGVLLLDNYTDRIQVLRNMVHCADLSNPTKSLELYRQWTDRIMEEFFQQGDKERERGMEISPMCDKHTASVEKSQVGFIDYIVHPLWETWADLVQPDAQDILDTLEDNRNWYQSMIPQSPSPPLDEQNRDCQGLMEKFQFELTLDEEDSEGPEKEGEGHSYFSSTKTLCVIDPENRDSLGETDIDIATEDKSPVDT
Sequence of Cytochrome P450 1A2 (Homo sapiens) (P05177 whole entry, looked up): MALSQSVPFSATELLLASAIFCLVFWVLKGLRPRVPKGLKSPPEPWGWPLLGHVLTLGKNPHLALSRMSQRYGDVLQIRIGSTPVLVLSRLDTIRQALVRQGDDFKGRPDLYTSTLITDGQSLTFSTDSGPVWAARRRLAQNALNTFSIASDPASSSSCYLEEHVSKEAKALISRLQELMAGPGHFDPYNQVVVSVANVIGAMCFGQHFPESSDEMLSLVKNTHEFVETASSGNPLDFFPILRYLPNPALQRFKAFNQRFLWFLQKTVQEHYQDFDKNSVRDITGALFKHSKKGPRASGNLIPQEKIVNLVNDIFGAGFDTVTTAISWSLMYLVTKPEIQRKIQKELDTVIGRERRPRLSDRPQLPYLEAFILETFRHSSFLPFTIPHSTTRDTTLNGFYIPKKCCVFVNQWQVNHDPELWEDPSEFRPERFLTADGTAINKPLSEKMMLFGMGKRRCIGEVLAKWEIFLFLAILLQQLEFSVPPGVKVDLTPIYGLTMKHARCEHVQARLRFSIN

Regarding `CC(=O)c1c(OCCN2CCCCC2)c(OCCC(C)c2ccc(F)cc2)c2oc(C)nc2c1C` (stereo not given), the Potency result in [1] was “inactive”. The Potency in [2] is 10 µM (active).

Regarding `CNC(=O)c1ccc2c(C(=Nc3cccc(CN(C)C)c3)c3ccccc3)c(O)[nH]c2c1`, the Potency result in [1] and in [3] was “inactive” in each case.

On to `CCCCNc1ncc2c(-c3ccc(CN4CCN(C)CC4)cc3)cn(C3CCC(O)CC3)c2n1` (stereo not given), for which the Potency in [1] was 3.16 µM (active); in test [3], “inactive and 25.1 µM (active)”; in test [4] it was 14.1 µM (active). The Potency result in [2] was “inactive”.

For the molecule `Cc1nnc(-c2ccc(-c3ccc(C(=O)Nc4ccc(O)c(N5CCN(C)CC5)c4)cc3)c(C)c2)o1`, in [1], the Potency entry was “inactive”. Moreover, the Potency in test [2] was 8.91 µM (active).

`O=C1Nc2nc(-c3c(O)cccc3OCC3CC3)cc([C@@H]3CCCNC3)c2CO1`: the Potency entry in test [1] was “inactive”. Further, the Potency in [2] was 11.2 µM (active). In addition, in test [4], the activity change, negative = inhibition was -96.7%.

`OC1CCC(Oc2cccc3cnc(Nc4ccc5nc[nH]c5c4)nc23)CC1` (stereo not given): the figures for the Potency in test [5] and in test [6] were 482 nM (active) and 341 nM (active), respectively.

Consider `COC(=O)[C@]1(C)CC[C@]2(C)CC[C@]3(C)C4=CC=C5C(=CC(=O)C(O)=C5C)[C@]4(C)CC[C@@]3(C)[C@@H]2C1`, for which the Potency in test [7] is 1.12 µM (active); in test [8], 9.16 µM (active).

On to `c1ccc(N2CCCC3(CCNCC3)C2)cc1`, for which the molecule was called inactive in test [9], in test [12], in test [14] and in test [19]. In addition, the Potency entry in [10], in test [15] and in test [16] was “inactive” in each case. Besides, the activity change, negative = inhibition in test [11] is -13.8% (inactive); in test [18] (at 57.5 µM (top of the series)) it was 4.45% (inactive). Besides, the Potency in [13] is > 46 µM (inactive); in [17], 7.94 µM (active). Besides, the max response in [18] (measured here: cell count channel max response) is 4.47%; in [18] (measured here: lipid channel max response), 14.8%; in [20] it was -4.75% (inactive).

In the case of `O=C(O)c1ccc(NC(=O)N2C[C@H]3C[C@@H](C2)c2cccc(=O)n2C3)cc1`, the result in [21] was inactive.

Turning to `CCOc1ccc(CCNC(=O)c2cc3sccc3n2CCN(C)C)cc1OCC`, in [22], the outcome was inactive.

With `CC(=O)Nc1ncc(S(=O)(=O)N2CCOCC2)s1`, in test [22], the outcome was inactive.

For `O=C(CN1CCCCC1c1cccnc1)c1ccccc1` (stereo not given), the outcome in test [21] was inactive.
